Bioassay records as filed in PubChem BioAssay.
Sampled rows, rich in hits. Any-hit rate of the full collection: about 2.1%.
PfHsp40 yeast = rescue of yeast from PfHsp40 toxicity, primary screen, S. cerevisiae, ATP luminescence; actives 0.68% (n = 340,000); S. cerevisiae expressing PfHsp40, growth rescue; growth rescue, % at 12.5 µM; in the data active means growth rescue above about 28%, passing the limit was not always enough;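 further: yeast W303a lacking pdr1 and pdr3 grown in galactose medium; growth measured after three days at 30 °C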
PrPC surface inh = inhibitors of human cell surface prion protein PrPC, primary screen, cell-based, TR-FRET; Major prion protein (Homo sapiens), P04156; TR-FRET read-out; inhibition, % at 13.8 µM; actives 0.43% (n = 370,000); AID 720596, 2013; in the data active means inhibition above about 24%; further: 0% = median of the test wells and 100% = reference compound wells
PrP UTR inh = inhibition of PrP 5' UTR reporter expression; cell-based PrP 5' UTR mRNA reporter, plate reader; inhibition, % (test concentration not listed); actives 0.35% (n = 340,000); in the data active means inhibition above about 52%; further: 0 = median of the neutral control wells
BJeLR viability = MLPCN primary cell-based screen for lethality selective to Ras in HRASV12 cells | BJeLR (HRASV12) viability, CellTiter-Glo ATP luminescence, 48 h | inhibition, % (concentration not given with the values) | actives 0.17% (n = 300,000) | AID 1554, 2009; in the data active means inhibition above about 50%
VHR inh abs = VHR1 phosphatase inhibitors, primary screen, biochemical, absorbance, uHTS | Dual specificity protein phosphatase 3 (Homo sapiens), P51452 | recombinant VHR phosphatase, pNPP absorbance | inhibition, % at 13.3 µM | actives 0.52% (n = 290,000); in the data active means inhibition above about 50%
MazF activator = activators of E. coli MazEF toxin-antitoxin RNase, primary screen, biochemical, fluorescence, uHTS. FAM/BHQ RNA-DNA oligo cleavage fluorescence, 5 h. Endoribonuclease toxin MazF (Escherichia coli (strain K12)), P0AE70. actives 0.32% (n = 350,000). activation, % at 20 µM; in the data active means activation above about 50%
PrPC TRFRET cf = confirmation of inhibitors of cell surface human prion protein, confirmation, cell-based, TR-FRET; shares compounds with PrPC surface inh; cell surface PrPC level; inhibition, % at 13.8 µM; actives 65% (n = 1,500); AID 743200, 2013; in the data active means inhibition above about 25%
LD9 cytotox = cytotoxicity in LD9 cells, cytotoxicity control for cell surface PrPc inhibitor project, cell-based, luminescence, high throughput | AID 743201, 2013 | luminescence viability | shares compounds with PrPC surface inh | inhibition, % at 13.8 µM | actives 29% (n = 1,500); in the data active means inhibition above about 9.5%
The depositor's hits bear a star; / = not tested or not shown; ! = not active in a repeat.

SMILES	PfHsp40 yeast	PrPC surface inh	PrP UTR inh	BJeLR viability	VHR inh abs	MazF activator	PrPC TRFRET cf	LD9 cytotox
CC[C@@H]1C[C@H]2CC[C@H](O2)[C@H](C)C(=O)O[C@@H](C)C[C@@H]2CC[C@@H](O2)[C@@H](C)C(=O)O[C@H](C)C[C@H]2CC[C@H](O2)[C@H](C)C(=O)O[C@@H](C)C[C@@H]2CC[C@@H](O2)[C@@H](C)C(=O)O1	/	38.7*	/	/	/	/	56.1*	54.8*
O=C1OCCC1Sc1ncnc2sccc12 (configuration not stated)	5.2	31.5*	-17.1	-3.1	11.9	2.9	32.3*	3.2
CCCNC(=O)C1(C)CCN(Cc2ccc(OCc3ccccc3)cc2)C1 (configuration not stated)	/	-0.3	/	/	/	/	/	/
CC1=NN(c2nc(-c3ccc(C)cc3)cs2)C(=O)C1N=Nc1cccc(C)c1 (configuration not stated)	-0.8	0.0	-3.6	24.2	1.2	2.8	/	/
CC(=O)c1ccc(S(=O)(=O)Nc2ccc(C(=O)NCC(c3ccco3)N3CCCC3)cc2)cc1 (configuration not stated)	/	-19.7	/	/	/	-1.6	/	/
Cc1cc(C(=O)NNC(=O)Nc2ccc(Cl)cc2)no1	0.3	0.6	-27.0	-3.0	7.7	4.7	/	/
CCOC(=O)CNC(=O)CSc1nc(Cc2cccs2)nc2ccccc12	-0.5	-3.3	-12.5	-2.7	6.0	0.3	/	/
CCc1cc2cccc(C)c2nc1SCC(=O)NNC(=O)c1ccco1	-0.9	70.7*	-14.6	3.7	5.4	14.5	98.1*	-3.0
O=C1NC[C@H](CCCCN2C[C@@H](Cc3ccccc3)N(CCC3CCCCC3)C(=O)C2=O)N(CCC2CCCCC2)C1=O	/	7.9	/	/	/	/	/	/
COc1ccc(C(=O)Nc2ccccc2C(=O)NC(Cc2ccc(O)cc2)C(=O)NNC(=O)c2ccc(C)cc2)cc1 (configuration not stated)	-0.2	82.9*	-0.4	-1.8	1.9	2.2	5.6	-1.3
COc1ccc(Cn2cc(CN3[C@H](Cc4ccccc4)COc4cc(Br)ccc4S3(=O)=O)nn2)cc1	/	-0.3	/	/	/	/	/	/
CCCCc1cc(=O)oc2cc(C)cc(OCC(=O)Nc3ccccn3)c12	1.1	-9.0	-43.5	2.3	15.0	-1.6	/	/
Clc1ccc(Nc2ncnc3ccc(Br)cc23)cc1	8.5	29.8*	-6.6	6.2	8.1	30.7	44.3*	4.1
Cc1c2ccncc2c(C)c2c1[nH]c1ccccc12	-0.7	/	2.6	19.3	8.6	-17.4	/	/
C[C@H](CO)N1C[C@H](C)[C@@H](CN(C)Cc2ccc(C(=O)O)cc2)Oc2c(NS(=O)(=O)c3cccs3)cccc2C1=O	-0.1	-4.8	-27.5	/	/	2.6	/	/
CCOC(=O)CSc1nc(Cc2ccccc2)nc2ccccc12	6.3	64.4*	-10.8	7.0	26.4	-9.5	88.9*	-0.6
CCNc1ccc(S(=O)(=O)N2CCOCC2)cc1NCC(=O)Nc1cccc(Br)c1	/	17.0	/	/	/	2.2	/	/
Cc1cccc(C(=O)Nc2cccc3c2CCCC3)c1	0.4	-0.2	-17.7	-6.1	26.2	-1.1	/	/
CC(C)CC(NC(=O)CCCNC(=O)CCC(=O)OC1O[C@H]2OC3(C)CC[C@H]4[C@H](C)CCC(C1C)C24OO3)C(=O)O (some centres not stated)	195.8*	28.0*	1.7	-3.1	2.4	-4.5	37.8*	19.6*
Cc1cc2cc(CNC(=O)c3ccc(S(=O)(=O)N4CCOCC4)cc3)ccc2n1C	-1.0	42.9*	-8.9	5.1	-1.9	-7.7	44.6*	-6.5
CCOC(=O)[C@]12Cc3cc(OC)ccc3[C@H]1N(C1CCCCC1)C(=O)c1ccccc12	/	26.4*	/	/	/	/	41.6*	95.1*
O=C(COC(=O)CSc1ccc2ccccc2c1Br)NC1CC1	2.4	56.1*	-9.2	1.3	22.3	4.7	79.3*	-6.5
O=C1Nc2ccccc2C12OC1CCCCC1O2 (configuration not stated)	-1.2	-6.4	11.1	7.0	17.8	-0.9	/	/
CCc1ccc(-c2cc(C)no2)cc1S(=O)(=O)N1CCOc2ccccc21	4.9	1.3	-4.0	3.6	10.4	3.6	/	/
CCCCCC[N+](C)(C)CCSSCC[N+](C)(C)CCCCCC	0.0	0.1	-17.2	3.5	-23.4	5.1	/	/
SMILES	PfHsp40 yeast	PrPC surface inh	PrP UTR inh	BJeLR viability	VHR inh abs	MazF activator	PrPC TRFRET cf	LD9 cytotox
CCCNC(=O)C1(C)CCCN(C(=O)c2cc(C(C)(C)C)nn2C)C1 (configuration not stated)	/	-3.8	/	/	/	/	/	/
COc1ccc(CC2(c3ccccc3)NC(=O)NC2=O)cc1 (configuration not stated)	-0.7	9.4	-8.9	/	/	2.3	/	/
COc1ccccc1N(C(=O)c1ccncc1)c1nc(-c2ccc([N+](=O)[O-])cc2)cs1	1.6	26.1*	-17.6	-0.4	-0.8	3.5	37.6*	-3.1
O=c1nc(SCc2cccc(C(F)(F)F)c2)nc2ccccn12	0.9	34.0*	-0.9	3.7	6.2	0.0	15.7	-3.3
Cc1occc1C(=O)N1CCN(C(=O)C2CCCO2)CC1 (configuration not stated)	-1.2	47.1*	-2.7	9.4	12.1	-4.9	5.1	-2.4
Fc1ccc(NC(=S)Nc2nccs2)cc1	-0.2	31.7*	-53.9	6.9	12.3	5.1	19.9	5.0
COC(=O)c1ccc(CNC(=O)COC(=O)CCC2CCCC2)cc1	2.5	9.9	-27.3	1.7	1.9	-2.6	/	/
Cc1ccc(S(=O)(=O)c2nc(-c3ccccc3Cl)oc2N2CCN(C)CC2)cc1	0.7	0.2	-10.3	/	/	6.7	/	/
CC1CC(C)(C)C2=NCCN21 (configuration not stated)	/	-2.0	/	/	/	5.7	/	/
Cc1ccc(OCc2nnc(SCC(=O)Nc3ccc(OCc4ccccc4)cc3)n2-c2ccc(Cl)cc2)cc1	/	-4.9	/	/	/	/	/	/
CC(C)=CCC[C@@]1(C(=O)O)[C@H]2CC=C(CO)[C@@H]1CC/C(C)=C/CC/C(C)=C/C2	/	24.4*	/	/	/	/	27.1*	11.8*
COc1cc(/C=C2\N=C(c3ccccc3)OC2=O)ccc1OC(C)=O	0.2	-8.5	-6.8	-1.6	1.3	-0.8	/	/
CCC(C)NC(=O)C(NS(=O)(=O)c1ccc2c(c1)c(=O)n(C)c(=O)n2C)c1ccccc1 (configuration not stated)	0.6	42.1*	-13.6	/	19.0	13.4	8.5	-1.4
COc1ccccc1OCCCCn1ncc2ccc(OC)c(OC)c2c1=O	0.8	9.7	-15.9	-3.0	/	6.7	/	/
Cc1ccc2c(c1)CC1(CN2C)C(=O)NC(=O)N(c2ccccc2C)C1=O (configuration not stated)	-0.2	4.2	-23.9	-9.8	13.8	0.6	/	/
O=C(N/N=C/c1ccc(O)cc1O)/C(=C/c1ccccc1)CCO	-0.5	30.3*	-22.3	-12.3	8.3	6.3	32.5*	17.4*
CCCCCN1C(=O)c2cc(OC)ccc2[C@@]2(C(=O)OCC)Cc3cc(Cl)ccc3[C@@H]12	/	33.4*	/	/	/	/	46.6*	98.8*
CCOc1ccccc1-c1n[nH]c(=S)o1	-0.9	26.9*	-19.8	-7.2	18.6	19.1	25.1*	-6.7
O=C(Nc1ccc(Br)cc1)c1cccc(OC(=S)N2CCOCC2)c1	5.7	6.3	-18.2	3.5	3.0	-4.7	/	/
